# Results from the supplement of paper PMC3414501.
# Where a name gives a salt, the structure may show the parent alone.
# Legend:
# [1] = test system: S. cerevisiae SK1 pCDA2-eGFP (USY613), sporulating; test: CDA2-GFP sporulation assay sensitivity score (z-score vs DMSO controls); higher = stronger inhibition of sporulation, active = hit call of the paper;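 note: active if sensitivity score above 5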
# [2] = test system: S. cerevisiae NKY1551 his4x/his4B, sporulating; test: HIS4 meiotic recombination assay sensitivity score (z-score vs DMSO controls); higher = stronger inhibition of sporulation/recombination, active = hit call of the paper;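 note: active if sensitivity score above 5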
# [3] = test system: S. cerevisiae AD1-9 (efflux-pump deficient), vegetative growth in YPD; test: growth sensitivity score (doubling time z-score vs DMSO controls); higher = slower growth, strongly negative scores also mark growth inhibition (complete suppression), active = hit call of the paper
# Outline: (§1)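 Rich medium in microtiter plates was seeded with Saccharomyces cerevisiae strains BY4741 and AD1-9 at an OD600 of 0.065, and compounds were added as a 1:100 dilution of DMSO stock. A Tecan GENios reader recorded optical density every 15 min for 24 hours, with eight solvent-only wells in each experiment. Average doubling time was the time to reach a set generation point divided by generation number. The growth sensitivity score was the compound mean minus the solvent-only mean, divided by the solvent-only standard deviation.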
# [4] = test system: S. cerevisiae BY4741 (wild-type), vegetative growth in YPD; test: as above
# Outline: as §1
SMILES,CDA2-GFP sporulation assay sensitivity score [1],HIS4 meiotic recombination assay sensitivity score [2],growth sensitivity score [3],growth sensitivity score [4]
"CN(C)CCOC(C)(c1ccccc1)c1ccccn1 (stereo unspecified) [Doxylamine succinate] (stock concentration (mM, diluted 1:100): 10)",-0.3 (inactive),1.01 (inactive),-0.68 (inactive),1.39 (inactive)
"Cc1cccc(C)c1NC(=O)C1CCCCN1C (stereo unspecified) [Mepivacaine hydrochloride] (stock concentration (mM, diluted 1:100): 10)",1.82 (inactive),0.1 (inactive),-3.28,-0.29 (inactive)
"CC(C)NCC(O)c1ccc(NS(C)(=O)=O)cc1 (stereo unspecified) [Sotalol hydrochloride] (stock concentration (mM, diluted 1:100): 8.8)",-0.03 (inactive),-0.43 (inactive),-0.51 (inactive),-1.04 (inactive)
"N[C@@H]1CONC1=O [D-Cycloserine] (stock concentration (mM, diluted 1:100): 10)",0.63 (inactive),-5.18 (inactive),1.38 (inactive),1.58 (inactive)
"CC(C)[C@H]1CC[C@H](C(=O)N[C@H](Cc2ccccc2)C(=O)O)CC1 [Nateglinide] (stock concentration (mM, diluted 1:100): 10)",0.06 (inactive),-0.37 (inactive),0.63 (inactive),-0.35 (inactive)
"C#C[C@]1(O)CC[C@H]2[C@@H]3CCC4=CC(=O)CC[C@@H]4[C@H]3CC[C@@]21CC [Levonorgestrel] (stock concentration (mM, diluted 1:100): 10)",0.19 (inactive),-2.79 (inactive),-0.41 (inactive),0.89 (inactive)
"C=CC[C@@H]1/C=C(\C)C[C@H](C)C[C@H](OC)[C@H]2O[C@@](O)(C(=O)C(=O)N3CCCC[C@H]3C(=O)O[C@H](/C(C)=C/[C@@H]3CC[C@@H](O)[C@H](OC)C3)[C@H](C)[C@@H](O)CC1=O)[C@H](C)C[C@@H]2OC [Tacrolimus] (stock concentration (mM, diluted 1:100): 10)",0.75 (inactive),-0.77 (inactive),20.9 (active),12 (active)
"O=C(O)CCNC(=O)c1ccc(/N=N/c2ccc(O)c(C(=O)O)c2)cc1 [Balsalazide] (stock concentration (mM, diluted 1:100): 10)",1.1 (inactive),-1.14 (inactive),-1.86 (inactive),-1.09 (inactive)
"CC(=O)CCCCn1cnc2c1c(=O)n(C)c(=O)n2C [Lomifylline] (stock concentration (mM, diluted 1:100): 10)",-2.21 (inactive),-1.26 (inactive),-0.96 (inactive),0.79 (inactive)
"C[C@@H]1CN(CCCn2c3ccccc3c3ccccc32)C[C@H](C)N1 [Rimcazole] (stock concentration (mM, diluted 1:100): 10.1)",14.4 (active),-2.16 (inactive),20.3 (active),89.4 (active)
"O=C(CCCN1CC=C(n2c(=O)[nH]c3ccccc32)CC1)c1ccc(F)cc1 [Droperidol] (stock concentration (mM, diluted 1:100): 10)",3.12 (inactive),-0.15 (inactive),-1.57 (inactive),-0.99 (inactive)
"CN1CCCCC1CCN1c2ccccc2Sc2ccc([S+](C)[O-])cc21 (stereo unspecified) [Mesoridazine] (stock concentration (mM, diluted 1:100): 10)",-0.29 (inactive),-1.59 (inactive),278 (active),66 (active)
"COc1cc2c(cc1OC)C(=O)C(CC1CCN(Cc3ccccc3)CC1)C2 (stereo unspecified) [Donepezil] (stock concentration (mM, diluted 1:100): 9.1)",4.44 (inactive),0.42 (inactive),3.1 (active),2.75 (active)
"COC(=O)CCc1ccc(OCC(O)CNC(C)C)cc1 (stereo unspecified) [Esmolol hydrochloride] (stock concentration (mM, diluted 1:100): 9)",0.86 (inactive),0.23 (inactive),-2.29,-0.5 (inactive)
"CC[C@H]1OC(=O)[C@H](C)[C@@H](O[C@H]2C[C@@](C)(OC)[C@@H](O)[C@H](C)O2)[C@H](C)[C@@H](O[C@@H]2O[C@H](C)C[C@H](N(C)C)[C@H]2O)[C@](C)(OC)C[C@@H](C)C(=O)[C@H](C)[C@@H](O)[C@]1(C)O [Clarithromycin] (stock concentration (mM, diluted 1:100): 10)",-0.51 (inactive),-1.54 (inactive),-1.97 (inactive),1.37 (inactive)
"CCOC(=O)[C@@]1(CCCCCCOc2ccc(Cl)cc2)CO1 [Etomoxir] (stock concentration (mM, diluted 1:100): 10)",5.49 (inactive),-1.14 (inactive),8.16 (active),1.54 (inactive)
"CNCCCC12CCC(c3ccccc31)c1ccccc12 [Maprotilline hydrochloride] (stock concentration (mM, diluted 1:100): 10)",0.21 (inactive),9.12 (active),86.6 (active),2.3 (active)

SMILES,CDA2-GFP sporulation assay sensitivity score [1],HIS4 meiotic recombination assay sensitivity score [2],growth sensitivity score [3],growth sensitivity score [4]
"CN(C)CC/C=C1/c2ccccc2COc2ccc(CC(=O)O)cc21 [Olopatadine hydrochloride] (stock concentration (mM, diluted 1:100): 12.7)",1.08 (inactive),-0.7 (inactive),–,-0.74 (inactive)
"Nc1c2c(nc3c1CCC3)CCCC2 [Amiridine] (stock concentration (mM, diluted 1:100): 10)",2.39 (inactive),1.51 (inactive),4.09 (active),4.93 (active)
"COc1ccnc(C[S+]([O-])c2nc3cc(OC(F)F)ccc3[nH]2)c1OC (stereo unspecified) [Pantoprazole sodium] (stock concentration (mM, diluted 1:100): 10)",0.75 (inactive),0.54 (inactive),-2.1,-0.44 (inactive)
"COc1cc(C)nc(-n2nc(C)cc2OC)n1 [Mepirizole] (stock concentration (mM, diluted 1:100): 10)",-1.87 (inactive),-1.87 (inactive),-0.94 (inactive),-1.02 (inactive)
"CCN(CC)CC(=O)Nc1c(C)cccc1C [Lidocaine] (stock concentration (mM, diluted 1:100): 9.6)",0.09 (inactive),-2.75 (inactive),-0.9 (inactive),-0.16 (inactive)
"CS(=O)(=O)c1ccc(C2=C(c3ccccc3)C(=O)OC2)cc1 [Rofecoxib] (stock concentration (mM, diluted 1:100): 10)",0.79 (inactive),-1.67 (inactive),-0.37 (inactive),0.04 (inactive)
"COc1cc([C@@H]2c3cc4c(cc3[C@@H](O[C@@H]3O[C@@H]5CO[C@@H](C)O[C@H]5[C@H](O)[C@H]3O)[C@H]3COC(=O)[C@H]23)OCO4)cc(OC)c1O [Etoposide] (stock concentration (mM, diluted 1:100): 10)",3.42 (inactive),0.11 (inactive),59.2 (active),0.01 (inactive)
"COc1ccc2[nH]c([S+]([O-])Cc3ncc(C)c(OC)c3C)nc2c1 (stereo unspecified) [Esomeprazole mg] (stock concentration (mM, diluted 1:100): 4.8)",3.2 (inactive),0.32 (inactive),-2.89,0.69 (inactive)
"NC1CCN(c2cccc(Cl)n2)CC1 (stock concentration (mM, diluted 1:100): 10)",13.8 (active),2.37 (inactive),-0.47 (inactive),-0.16 (inactive)
"COc1cc(-c2ccc(=O)[nH]n2)ccc1OC(F)F [Zardaverine] (stock concentration (mM, diluted 1:100): 11.7)",1.43 (inactive),-0.18 (inactive),2.67 (active),1.71 (inactive)
"Nc1ncnc2c1ncn2[C@@H]1O[C@H](CO)C[C@@H]1O [3-Deoxydenosine] (stock concentration (mM, diluted 1:100): 10)",19.9 (active),7.05 (active),110 (active),1.06 (inactive)
"O=C(CCNNC(=O)c1ccncc1)NCc1ccccc1 [Nialamide] (stock concentration (mM, diluted 1:100): 10)",1.74 (inactive),-1.89 (inactive),-0.06 (inactive),0.19 (inactive)
"CN(C)CCCC1(c2ccc(F)cc2)OCc2cc(C#N)ccc21 (stereo unspecified) [Citalopram hydrobromide] (stock concentration (mM, diluted 1:100): 7.9)",-1.83 (inactive),7.31 (active),0.63 (inactive),-0.04 (inactive)
"CC(C)(C)NC(=O)[C@H]1CC[C@H]2[C@@H]3CC[C@H]4NC(=O)C=C[C@]4(C)[C@H]3CC[C@]12C [Finasteride] (stock concentration (mM, diluted 1:100): 10)",3.51 (inactive),3.09 (inactive),20.2 (active),1.37 (inactive)
"CC(C)NCC(O)COc1ccc(COCCOC(C)C)cc1 (stereo unspecified) [Bisoprolol fumarate] (stock concentration (mM, diluted 1:100): 8.5)",0.16 (inactive),-0.11 (inactive),-0.36 (inactive),0.65 (inactive)
"CC(=O)OCC(=O)NCCCOc1cccc(CN2CCCCC2)c1 [Roxatidine acetate hydrochloride] (stock concentration (mM, diluted 1:100): 9.1)",0.57 (inactive),-1.59 (inactive),-0.42 (inactive),-1.51 (inactive)
